Reference: PubChem BioAssay (NCI)
This is part of a sample that, as a whole, favours compounds with a hit. Of some 83,000 tested, about 20% had one in any assay.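 Negative percent growth values reflect cell death: -40 means 40% of the cells present at the start died, and -100 means all died.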 Unmarked numbers belong to inactive results. Activity calls are given as the source filed them. How the source made its calls: active means growth percent below 10; inactive means the rest.

Tests used:
Assay in all cases: NCI-60 one-dose screen, 48 h (100 = growth as untreated, 0 = no growth, -100 = all killed)
Conditions in all cases: 10 µM unless noted
[1] = system: NCI-H23 lung
[2] = system: NCI-H226 lung
[3] = system: NCI-H322M lung
[4] = system: HOP-62 NSCLC
[5] = system: NCI-H460 lung
[6] = system: HOP-92 NSCLC
[7] = system: NCI-H522 lung
[8] = system: A549/ATCC NSCLC
[9] = system: 786-0 renal
[10] = system: COLO 205 colon

| Structure (SMILES) | growth [1] | growth [2] | growth [3] | growth [4] | growth [5] | growth [6] | growth [7] | growth [8] | growth [9] | growth [10] |
| --- | --- | --- | --- | --- | --- | --- | --- | --- | --- | --- |
| CCN1C(=O)N(CC)C2C1NN=c1s/c(=C\c3cccs3)c(=O)n12 (stereo not given) | 36.4% | 79% | 42.7% | 46.4% | 8.1% (active) | 64.1% | -9.67% (active) | 25.3% | 28.5% | -6.95% (active) |
| CCN(CC)Cc1cccc(C(=O)OC)c1 | 96.6% | 90.2% | 106% | 85.2% | 103% | 87.7% | 101% | 69% | 90.7% | 106% |
| Cc1cc(=O)[nH]c(N=Nc2c(O)[nH]c3ccccc23)n1 | 100% | 97.9% | 123% | 119% | 105% | 101% | 103% | 103% | 102% | 89.5% |
| Cn1ccc2c(c1=O)C(=O)c1nccc3c1c-2nc1ccccc13 | -66.6% (active) | 83.1% | 17.4% | -86.6% (active) | -74.7% (active) | 62.8% | -68.5% (active) | -87.4% (active) | -95.5% (active) | -75.5% (active) |
| Cc1ccc(CCC(=O)Nc2ncc(Cc3cc(Cl)ccc3Cl)s2)o1 | 31.9% | 45.5% | 33.3% | 35.6% | 5.71% (active) | 56.6% | 3.08% (active) | 23.1% | 26.1% | 2.59% (active) |
| COc1cc(N2C(=O)c3nccnc3C2=O)cc(OC)c1OC | 99.6% | 114% | 99.7% | 95.9% | 111% | 89.9% | 95.2% | 105% | 97.1% | 111% |
| Cc1ccc(-c2cc(-c3ccccc3C)[nH]c(=O)c2C#N)s1 | 92.4% | 93.1% | 79.1% | 90.4% | 98.7% | 54% | 87.5% | 87.9% | 78.8% | 117% |
| COc1ccc(N=C(c2ccccc2)C2C(=O)c3ccccc3C2=O)cc1 | 99.4% | 96.8% | 105% | 97% | 96.4% | -11.2% (active) | 67% | 93.6% | 97.3% | 102% |
| CC(=O)OC1CCC2(C)C(=CC3C4CCC(=O)C4(C)CCC32)C1 (stereo not given) | 102% | 107% | 113% | 111% | 108% | 101% | 96.9% | 101% | 102% | 94% |
| CNc1ccc(NC)c2c1C(=O)c1ccccc1C2=O | 70.1% | 79.1% | 84% | 87% | 91% | 78.3% | 97.1% | 100% | 92.1% | 108% |
| CN1CCN(CCCOc2ccc3nc(Nc4ccc(F)c(F)c4)ccc3c2)CC1 | 51.5% | 62.9% | 68% | 22.5% | 7.51% (active) | 5.74% (active) | -50.4% (active) | 16.1% | 2.05% (active) | -72% (active) |
| CC/C=C\C/C=C\C[C@H](O)C/C=C1/C(=O)C=C[C@@H]1C/C=C\CCCC(=O)O | 61.8% | 59.6% | 53.4% | 62.8% | 31.8% | 87.3% | -22.8% (active) | 57.3% | -38.7% (active) | 27% |
| CCCCCS(=O)(=O)Nc1ccc(C(=O)O)cc1 | 102% | 98.9% | 97.3% | 98.2% | 104% | 105% | 75.4% | 87.4% | 102% | 104% |
| O=C1/C(=C/c2ccc(F)cc2)C=C(c2ccccc2)N1CCc1ccccc1 | 70.8% | 51.9% | 65.6% | -3.68% (active) | 61.3% | 7.45% (active) | 42.9% | 40.8% | 27.6% | 71.9% |
| Cc1ccc(-c2c(-c3ccccc3)c(=O)oc3ccc(C)cc23)cc1 | 96.1% | 89.6% | 97.8% | 101% | 93.8% | 84% | 107% | 91% | 105% | 91.4% |
| O=C(NCCNc1cc(-c2cn(-c3ccccc3)nc2-c2cccc(O)c2)ccn1)Nc1ccccc1 | 69.4% | 70.6% | 95.3% | 63.7% | 86.2% | 54.5% | 70.8% | 52.5% | 71.4% | 81.2% |
| CCCc1cc2c(=O)c(C(=O)OC)c[nH]c2cc1N(CC)CC | 102% | 81.7% | 84.2% | 90% | 102% | 111% | 73.7% | -20% (active) | 101% | 119% |
| Cc1ccc2nc(NC(=O)CSc3nc(Nc4ccc([N+](=O)[O-])cc4)c(C#N)c(-c4ccccc4)n3)sc2c1 | 99.6% | 98.7% | 92.6% | 95.6% | 98.7% | 90.9% | 87.3% | 93.8% | 101% | 108% |
| NC(=N\N=C/c1cccc([N+](=O)[O-])c1)/C(N)=N\N=C/c1cccc([N+](=O)[O-])c1 | 78.4% | 64% | 110% | 10.6% | -21.5% (active) | 73.9% | 66.9% | 15.6% | 109% | 19.4% |
| O=C1/C(=C\c2cccnc2)SC(=S)N1CCc1ccc(O)cc1 | 50% | 94.2% | 91.5% | 45.6% | 18.7% | 27.4% | 11.9% | 93.9% | 39.1% | 79.9% |
| CCCCCCCCCCCCCCCCCC1=NCCN1CCOC1=C(Cl)C(=O)c2ccccc2C1=O | 79.4% | 100% | 80.5% | 82.6% | 98.3% | 46.4% | 13.8% | 95.3% | 98.3% | 41.2% |
| O=C1Nc2ccccc2/C1=C/c1cn(C(=O)c2ccc(Cl)cc2)c2ccccc12 | 90.8% | 92.3% | 127% | 111% | 107% | 99.3% | 85.6% | 101% | 111% | 58.2% |
| CCCCCCCCCCCCCCCCCCOc1ccccc1CC(=O)OCCC[N+](C)(C)C | 46.4% | 78% | 84.3% | 67.1% | 80.1% | 39.6% | 36.3% | 54.2% | 50.7% | 16.7% |
| C=CC(=O)Nc1cccc(Oc2nccc(Nc3nnc(C4CC4)s3)n2)c1 | 97.1% | 101% | 105% | 110% | 95.6% | 66.1% | 86.8% | 103% | 86.6% | 107% |
| COCCc1ccc(OCC(O)CNC(C)C)cc1 (stereo not given) | 98.5% | 109% | 99.2% | 101% | 107% | 73.1% | 93.3% | 104% | 97.8% | 106% |
| O=C(COc1ccc(/C=C2\Oc3ccccc3C2=O)cc1)Nc1nc2ccccc2s1 | 48.5% | 98.4% | 118% | 73.8% | 111% | -90.4% (active) | -79.9% (active) | 68.3% | 49% | 91.5% |
